KCNQ2 pot: KCNQ2 (rat) channel potentiation. O88943. CHO-K1 KCNQ2, FluxOR thallium flux fluorescence; active compounds read high. B-score at 10 µM. 310,000 compounds, 0.54% hits. AID 2239;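 active means fluorescence ratio B-score at least 3 SD of library B-scores, with initial fluorescence B-score within 3 of them, cut at about 5.3 in these data; same plate scores as AID 2156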;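 further: B-score of peak minus minimum over baseline fluorescence ratio after K+ and Tl+ stimulus; positive B-score means potentiation of KCNQ2 with more thallium influx and brighter signal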
Target sequence (O88943 whole entry, looked up): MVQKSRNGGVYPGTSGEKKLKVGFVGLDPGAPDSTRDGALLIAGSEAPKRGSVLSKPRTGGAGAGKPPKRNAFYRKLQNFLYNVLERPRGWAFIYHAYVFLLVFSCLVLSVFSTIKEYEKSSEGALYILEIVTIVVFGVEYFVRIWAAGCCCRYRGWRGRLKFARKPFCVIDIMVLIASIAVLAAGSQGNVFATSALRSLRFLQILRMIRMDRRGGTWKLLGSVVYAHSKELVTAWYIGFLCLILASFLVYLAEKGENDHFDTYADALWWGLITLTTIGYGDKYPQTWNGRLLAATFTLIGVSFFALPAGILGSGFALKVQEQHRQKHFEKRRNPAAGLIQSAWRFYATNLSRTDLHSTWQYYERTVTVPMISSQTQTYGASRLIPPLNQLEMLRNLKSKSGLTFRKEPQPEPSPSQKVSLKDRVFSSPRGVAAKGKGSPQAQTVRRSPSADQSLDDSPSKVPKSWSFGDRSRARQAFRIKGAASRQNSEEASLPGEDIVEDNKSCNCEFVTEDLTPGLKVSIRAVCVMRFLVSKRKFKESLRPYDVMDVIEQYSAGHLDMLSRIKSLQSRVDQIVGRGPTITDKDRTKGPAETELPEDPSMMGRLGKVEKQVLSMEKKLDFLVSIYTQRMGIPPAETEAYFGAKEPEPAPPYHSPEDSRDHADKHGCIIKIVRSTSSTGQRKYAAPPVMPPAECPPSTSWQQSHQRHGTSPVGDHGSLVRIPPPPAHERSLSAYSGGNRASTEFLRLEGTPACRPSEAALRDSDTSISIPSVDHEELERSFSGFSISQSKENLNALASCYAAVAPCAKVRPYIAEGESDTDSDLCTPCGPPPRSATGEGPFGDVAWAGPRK
KCNQ2 inh: inhibitors of rat KCNQ2 potassium channel. AID 2156. 310,000 compounds, 1.1% hits. CHO-K1 KCNQ2, FluxOR thallium flux, 20 min; active compounds read low. O88943. B-score at 10 µM;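 active means fluorescence ratio B-score at most minus 3 library SDs, with starting brightness B-score within 2 library SDs, cut at about -5.5 in these data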
Kir21 conf inh: confirmation of mouse Kir2.1 potassium channel inhibitors | shares compounds with KCNQ2 pot | Tl flux remaining, % of negative control (active compounds read low), % at 10 µM | Kir2.1-expressing cells, FluxOR thallium flux fluorescence; active compounds read low | 2,300 compounds, 41% hits;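 active means Primary-screen hit whose thallium flux fell at least 3 control SD below untreated wells in both duplicates, with normal baseline fluorescence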
HEK293 Tl flux: parental HEK293 activity in Kir2.1 inhibitor counter-screen | shares compounds with KCNQ2 pot | parental HEK293 cells, FluxOR thallium flux fluorescence; 0% = unstimulated blank wells | FluxOR signal as % of negative control (100 = no effect), % at 10 µM | 2,300 compounds, 19% hits | AID 2105;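 active means dye signal at least 3 control SD above or below untreated wells in both duplicates, raw fluorescence within 3, either direction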;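 further: percent is based on the flux ratio of peak minus minimum fluorescence over baseline F0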
CHO-K1 Tl ctr: parental CHO-K1 activity in KCNQ2 potentiator counter-screen; shares compounds with KCNQ2 pot; parental CHO-K1 cells, FluxOR thallium flux fluorescence; zero = vehicle mean+3SD, 100% = vehicle-minus-blank window; activity increase over 3SD of controls, % at 10 µM; 1,200 compounds, 43% hits;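 active means signal rise of at least 3 SD above the untreated control mean, in both duplicate wells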;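 further: counter screen of KCNQ2 potentiator hits so any rise reflects channel-independent effects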
KCNQ1 pot spec: tests whether KCNQ2 potentiators also act on human KCNQ1; shares compounds with KCNQ2 pot; CHO KCNQ1 stable, FluxOR thallium flux fluorescence; beyond 3SD, as % of vehicle-control signal; activation over 3SD threshold, % at 10 µM; 1,200 compounds, 28% hits;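 active means fluorescence ratio rise of at least 3 SD of vehicle wells above their mean, in both replicate wells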
KCNQ2 pot confirm: confirmation of rat KCNQ2 potassium channel potentiators; potentiation, less the hit threshold, % at 10 µM; shares compounds with KCNQ2 pot; AID 2287; 1,200 compounds, 68% hits; CHO-KCNQ2 cells, FluxOR thallium flux fluorescence;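 active means fluorescence ratio rising 3 SD or more over the vehicle control mean in both replicates, plus primary screen hit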;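 further: peak minus minimum thallium fluorescence divided by baseline after K/Tl stimulus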
Kir21 spec: selectivity of KCNQ2 potentiators: effect on mouse Kir2.1; shares compounds with KCNQ2 pot; HEK293 Kir2.1, FluxOR thallium flux fluorescence; activity over 3SD threshold, % at 10 µM; 1,200 compounds, 2% hits;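 active means fluorescence ratio rise of at least 3 SD above the vehicle-control mean, seen in both replicates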
KCNQ2 W236L pot: rat KCNQ2 W236L mutant potentiation by KCNQ2 potentiators; shares compounds with KCNQ2 pot; CHO KCNQ2-W236L, automated patch clamp current; current increase over 3SD of negative controls (%), active compounds read high, % at 25 µM; 940 compounds, 10% hits;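 active means current increase at least 3 SD of the untreated controls above them in both duplicate recordings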
Large screens that a line does not name were inactive (follow-up assays come after a bar, where shown). Sampled rows, rich in hits. Any-hit rate of the full collection: about 1.6%.

N#Cc1c(NCCN)nc(-c2ccco2)c2c1CCCC2	none (no result: KCNQ2 pot)
COc1cccc(NC(=O)NC(C)C2CC3CCC2C3)c1 (centres undefined)	KCNQ2 pot 12 | Kir21 conf inh inactive | HEK293 Tl flux inactive | CHO-K1 Tl ctr inactive | KCNQ1 pot spec inactive | KCNQ2 pot confirm inactive | Kir21 spec inactive | KCNQ2 W236L pot inactive
Cc1ccc(N2NC(=O)/C(=C\c3cc4c(cc3[N+](=O)[O-])OCO4)C2=O)cc1C	none (no result: KCNQ2 pot) | Kir21 conf inh 76% | HEK293 Tl flux inactive
CCN(CC)c1ccc(NC(=O)C2CC3CCC2C3)cc1 (centres undefined)	KCNQ2 pot 22.8 | Kir21 conf inh inactive | HEK293 Tl flux inactive | CHO-K1 Tl ctr 2.7 | KCNQ1 pot spec inactive | KCNQ2 pot confirm 65.0 | Kir21 spec inactive | KCNQ2 W236L pot inactive
O=C(Nc1ccc(C(=O)OC2CCCCC2)cc1)c1ccncc1	none (no result: KCNQ2 pot)
COc1cc2nc(CN3CCC(C(O)(c4ccccc4)c4ccccc4)CC3)[nH]c(=O)c2cc1OC	none
N#Cc1ccccc1N=C1CCCN1Cc1ccccc1	none (no result: KCNQ2 pot)
N#Cc1c(NC(=O)COC(=O)c2ccc(S(=O)(=O)N3CCCC3)cc2)sc2c1CCCCC2	none
Cc1ccc(NC(=O)CN2CCCCCC2)cc1[N+](=O)[O-]	none
COc1cc(C)c(C)cc1S(=O)(=O)n1c(C)nc2ccccc21	none (no result: KCNQ2 pot)
Cc1noc(C)c1CSCC(=O)Nc1ccccc1N1CCCCC1	none (no result: KCNQ2 pot) | Kir21 conf inh 56.0% | HEK293 Tl flux 76.0%
Cc1cc(Cl)cc(Br)c1OCCCNCC(C)O (centres undefined)	none | Kir21 conf inh 27% | HEK293 Tl flux inactive
C=CCn1c(COc2ccc(Cl)cc2)nnc1SCc1ccc(C#N)cc1	none (no result: KCNQ2 pot)
COC(=O)c1ccc(C(=O)NC(=S)Nc2nc3c(s2)CCCC3)cc1	KCNQ2 pot 7.3 | Kir21 conf inh inactive | HEK293 Tl flux inactive | CHO-K1 Tl ctr 83 | KCNQ1 pot spec inactive | KCNQ2 pot confirm inactive | Kir21 spec inactive | KCNQ2 W236L pot inactive
O=C(COC(=O)C12CC3CC(CC(O)(C3)C1)C2)NCCc1ccc(Cl)cc1	none (no result: KCNQ2 pot)
COc1ccc(S(=O)(=O)N2CCc3ccccc32)cc1C(=O)O	none (no result: KCNQ2 pot)
COC(=O)c1cc(=O)n(Cc2ccc(OC)c(OC)c2)c(=Nc2ccc(F)cc2)s1	none (no result: KCNQ2 pot)
Cc1ccc(SCC(=O)Nc2ccccc2N2CCOCC2)cc1	none (no result: KCNQ2 pot) | Kir21 conf inh 47.5% | HEK293 Tl flux inactive
Cc1sc2ncnc(SCC(=O)N3CCN(C(=O)c4ccco4)CC3)c2c1C	none
Cc1c(C(=O)NCCCN2CCOCC2)oc2c1C1(CCC2)SCCS1	none
C[C@H](NC(=O)[C@@H]1CSC2c3ccccc3C(=O)N21)C(=O)NCc1c(F)cccc1Cl (some centres undefined)	none (no result: KCNQ2 pot)
COc1ccc(C)cc1NC(=O)CN(C)S(=O)(=O)c1ccc2c(c1)CC(C)N2C(C)=O (centres undefined)	none
CCOC(=O)C1CCCc2c1[nH]c1c(C(N)=O)cccc21 (centres undefined)	KCNQ2 pot 9.7 | Kir21 conf inh inactive | HEK293 Tl flux inactive | CHO-K1 Tl ctr 3.7 | KCNQ1 pot spec inactive | KCNQ2 pot confirm 34 | Kir21 spec inactive | KCNQ2 W236L pot inactive
CC(C)c1ccc(C2NC(=O)c3ccccc3O2)cc1 (centres undefined)	none (no result: KCNQ2 pot)
COc1ccc(CCNC(=O)COc2cccc3c2OC(C)(C)C3)cc1OC	none (no result: KCNQ2 pot) | Kir21 conf inh 52.0% | HEK293 Tl flux inactive
O=C(NCCN1CCOCC1)c1cnn2c(-c3ccccc3)cc(-c3ccccc3)nc12	none (no result: KCNQ2 pot)
CC(=O)Nc1ccc(C(=O)NCC2CCCCC2)cc1	none
COc1ccc(/C=C2\Sc3ccc(C(=O)N4CCc5ccccc5C4)cc3N(C)C2=O)cc1	none (no result: KCNQ2 pot)
CC(=O)c1ccc(N2C(=NC(=O)CCc3ccccc3)SC3CS(=O)(=O)CC32)cc1 (centres undefined)	none (no result: KCNQ2 pot)
O=C(O)CCCCCNC(=O)c1cccc(Br)c1	none (no result: KCNQ2 pot)
CC(/C=C1\SC(=S)N(NC(=O)c2ccc(C)cc2)C1=O)=C\c1ccccc1	KCNQ2 pot 9.2 | Kir21 conf inh inactive | HEK293 Tl flux inactive | CHO-K1 Tl ctr inactive | KCNQ1 pot spec inactive | KCNQ2 pot confirm inactive | Kir21 spec inactive
C/C(=N\Nc1nncc2ccccc12)c1ccc(C(C)(C)C)cc1	KCNQ2 pot 5.94 | Kir21 conf inh inactive | HEK293 Tl flux inactive | CHO-K1 Tl ctr 65.2 | KCNQ1 pot spec inactive | KCNQ2 pot confirm inactive | Kir21 spec inactive
Cc1ccc2nc(NC(=S)NC(=O)c3ccco3)sc2c1	KCNQ2 pot 12 | Kir21 conf inh inactive | HEK293 Tl flux 228%
CC(=O)CCC(=O)N1CCC(n2nccc2NC(=O)c2ccccc2C)CC1	none
CCn1c(O)c(N=NC(=O)CNC(=O)c2ccco2)c2ccccc21	none
Cc1cccc(NC(=O)C23CCC(C)(C2Br)C3(C)C)c1 (centres undefined)	KCNQ2 pot 10.5 | Kir21 conf inh inactive | HEK293 Tl flux inactive | CHO-K1 Tl ctr inactive | KCNQ1 pot spec 7.4 | KCNQ2 pot confirm inactive | Kir21 spec inactive | KCNQ2 W236L pot inactive
N=C(SC1CC(=O)N(c2ccc(F)cc2)C1=O)N1N=C(c2ccccc2)CC1c1ccccc1 (centres undefined)	none
CC(=O)N1CCN(c2ccccc2NC(=O)COc2ccccc2C)CC1	none (no result: KCNQ2 pot)
CC1=CC(C)(C)N(C(=O)CSc2nnc(N)s2)c2cc(C)c(C)cc21	none
Cc1c(OC(C)C(=O)NCC(O)c2ccccc2)ccc2c3c(c(=O)oc12)CCC3 (centres undefined)	none
CC(C)c1nc2ccccc2c2nnc(SCC(=O)NCc3ccco3)n12	none (no result: KCNQ2 pot)
c1ccc2c(c1)ncn2-c1ncnc2sc3c(c12)CCCC3	none
O=C(c1ccco1)N(Cc1ccc(Cl)cc1)Cc1ccco1	none (no result: KCNQ2 pot)
Cc1ccccc1C(=O)c1ccc2c(c1)n(C)c(=O)n2C	none (no result: KCNQ2 pot)
O=C(Nc1ccc(Nc2ccccc2)cc1)C(Cl)(Cl)Cl	none
Cc1ccccc1OCC(=O)Nc1ccc(S(=O)(=O)N2CCCC2)cc1	none (no result: KCNQ2 pot)
Nc1ccc(C(=O)N/N=C2\CCCc3c2[nH]c2ccccc32)cc1	none
CCn1c2ccccc2c2cc(Nc3cc(C)nc4ncnn34)ccc21	none | Kir21 conf inh 67% | HEK293 Tl flux inactive
CN(C(=S)NC(=O)/C=C/c1ccc(F)cc1)C1CCCCC1	none (no result: KCNQ2 pot)
O=C1C(Cl)=C(N2CCCC2)C(=O)N1c1ccc(F)cc1	none (no result: KCNQ2 pot)
CN(CC(=O)Nc1cccc(F)c1)C(=O)c1cc(S(=O)(=O)N(C)C)ccc1N1CCCC1	none
O=C1CCCC(O)=C1Sc1cc(Cl)c(Cl)cc1Cl	none
